This is an account of results in PubChem BioAssay (EPA / NIEHS).

“And” between values parts separate entries of the source, which are not always exact repeats. Identical values can stand only once. More than one record can exist for a structure, and the calls need not agree. The source made the active and inactive calls. How the source made its calls: active means hit-call score of the fitted dose curve at least 0.9, where 1 is the maximum; inactive means score below 0.9.

Sequence of Heat shock factor protein 1 (Homo sapiens) (Q00613 whole entry, looked up, the tested form may be a part): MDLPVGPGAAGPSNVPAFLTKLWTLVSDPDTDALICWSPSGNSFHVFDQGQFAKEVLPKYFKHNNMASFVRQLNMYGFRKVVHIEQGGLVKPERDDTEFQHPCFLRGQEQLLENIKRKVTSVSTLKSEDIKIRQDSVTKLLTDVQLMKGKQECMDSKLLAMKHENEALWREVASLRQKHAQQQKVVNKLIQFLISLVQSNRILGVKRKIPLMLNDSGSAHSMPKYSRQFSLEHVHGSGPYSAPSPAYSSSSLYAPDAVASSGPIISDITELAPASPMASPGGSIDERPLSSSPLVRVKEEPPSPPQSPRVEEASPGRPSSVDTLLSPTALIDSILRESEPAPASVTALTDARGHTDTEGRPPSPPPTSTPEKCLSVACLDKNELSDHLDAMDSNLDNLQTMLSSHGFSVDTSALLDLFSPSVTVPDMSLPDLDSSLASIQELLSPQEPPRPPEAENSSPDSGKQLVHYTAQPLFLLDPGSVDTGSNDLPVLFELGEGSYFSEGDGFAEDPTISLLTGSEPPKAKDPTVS

This assay addresses Heat shock factor protein 1 (Homo sapiens) (UniProt Q00613). The assay is described as follows: ATG_HSE_CIS: Attagene CIS-FACTORIAL HepG2 Assay for human Heat Shock Transcription Factor 1 (HSE) (AID 2282953). Conditions: HepG2 HSE cis-reporter, Attagene RNA transcription; actives raise or lower the signal. In short, it runs like this: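 Endogenous transcription factor activity captured via cis-promoter reporter units transfected into HepG2; treatment lasted 24 h. Fluorescence intensity of reporter fragments analysed with bidirectional curve fitting, DMSO baseline.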
With `CCCCOC(=O)[C@@H](C)Oc1ccc(Oc2ccc(C(F)(F)F)cn2)cc1`, the call was inactive.

As to `CCOC(=O)c1ccc(O)cc1`, the molecule was classed as inactive.

Take `COC(=O)c1ccccc1S(=O)(=O)NC(=O)Nc1nc(OC(F)F)cc(OC(F)F)n1`: the outcome was inactive.

Take `COC(=O)c1cccc(C)c1S(=O)(=O)NC(=O)Nc1nc(OCC(F)(F)F)nc(N(C)C)n1`: the call was inactive.

Regarding `CCC(O)=C1C(=O)CC(C(=O)O)CC1=O` (stereo not drawn), the result was inactive.

As to `CCCCOC(=O)C(C)Oc1ccc(Oc2ccc(C(F)(F)F)cn2)cc1` (stereo not drawn), the outcome was inactive.

As to `COC(=O)CSc1cc(N=c2sc(=O)n3n2CCCC3)c(F)cc1Cl`, the molecule was classed as inactive.

In the case of `COc1nc(C)nc(NC(=O)NS(=O)(=O)c2ccccc2OCCCl)n1`, the outcome was inactive.

The term AC50 denotes the concentration at which the activity in the assay is half-maximal. Take `N[C@@H](Cc1cc(I)c(Oc2ccc(O)c(I)c2)c(I)c1)C(=O)O`: the AC50 was 107 µM (active) and 160 µM (active); the molecule was called inactive.

For the molecule `CCCCC(CC)CN1C(=O)C2C3C=CC(C3)C2C1=O` (stereo not drawn), the molecule was called inactive.

On to `C[C@]12CC[C@@H]3c4ccc(O)cc4C[C@@H](CCCCCCCCCS(=O)CCCC(F)(F)C(F)(F)F)[C@H]3[C@@H]1CC[C@@H]2O` (stereo partly drawn), for which the molecule was classed as inactive.

With `CC(C)CCCCCCc1ccc(O)cc1`, the AC50 is 15.3 µM (active) and 19.9 µM (active) and 17 µM (active); the result was inactive.

As for `O=C(c1ccc(O)cc1O)c1ccc(O)cc1O`, the AC50 was 41.3 µM (active) [middle of 4 runs].

With `CN(C)C(=O)Nc1ccc(Cl)c(Cl)c1`, the molecule was called inactive.

Consider `COCCO`, for which the outcome was inactive.

Turning to `N#CSCSc1nc2ccccc2s1`, the AC50 was 18.1 µM (active) and the call was inactive.

As to `CCOC(=O)COc1cc(-n2ncc(C(F)(F)F)c(C)c2=O)c(F)cc1Cl`, the outcome was inactive.

Turning to `CCCN(CCC)c1c([N+](=O)[O-])cc(C(F)(F)F)c(N)c1[N+](=O)[O-]`, the AC50 is 81 µM (active).

`COC(=O)c1ccccc1C(=O)O`: the result was inactive.

Take `C=CCOC(Cn1ccnc1)c1ccc(Cl)cc1Cl` (stereo not drawn): the AC50 is 84.4 µM (active).

Consider `CSC(=O)c1cccc2nnsc12`, for which the molecule was classed as inactive.

Take `CC(=O)S[C@@H]1CC2=CC(=O)CC[C@]2(C)[C@H]2CC[C@@]3(C)[C@@H](CC[C@@]34CCC(=O)O4)[C@H]12`: the AC50 is 171 µM (active) and the call was inactive.

As to `c1ccc2[nH]c(-c3cscn3)nc2c1`, the result was inactive.

Regarding `C[C@]12C[C@H](O)[C@H]3[C@@H](CCC4=CC(=O)CC[C@@]43C)[C@@H]1CC[C@@H]2C(=O)CO`, the molecule was classed as inactive.

In the case of `OB(O)O`, the result was inactive.

Take `S=C(S)NCCNC(=S)S.[Mn+2].[S-]C([S-])=NCCN=C([S-])[S-].[Zn+2]`: the molecule was classed as inactive.

For the molecule `COC(=O)c1ccc(CNS(C)(=O)=O)cc1S(=O)(=O)NC(=O)Nc1nc(OC)cc(OC)n1`, the call was inactive.

Regarding `O=C(c1ccccc1)C1CCCCC1`, the result was inactive.

Regarding `COC(=O)c1c(Cl)nn(C)c1S(=O)(=O)NC(=O)Nc1nc(OC)cc(OC)n1`, the outcome was inactive.
